About 1,400 (1%) of roughly 140,000 compounds were called active. The entries come from a sample that favours actives as a whole. Values without a mark were called inactive. Rule as the data show it: active = inhibition above about 17%; inactive = the rest.
These molecules were tested against Neuropeptide Y receptor type 2 (Homo sapiens) (UniProt P49146) (assay: blockers of human neuropeptide Y Y2 receptor – cell-based, primary screen (AID 793;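 also: 0% = vehicle with agonist challenge and 100% = reference antagonist with challenge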)). Details: NPY-Y2 expressing cells, antagonist mode; at 2.7 µM; hits give high values.
Sequence of Neuropeptide Y receptor type 2 (Homo sapiens) (P49146 whole entry, looked up): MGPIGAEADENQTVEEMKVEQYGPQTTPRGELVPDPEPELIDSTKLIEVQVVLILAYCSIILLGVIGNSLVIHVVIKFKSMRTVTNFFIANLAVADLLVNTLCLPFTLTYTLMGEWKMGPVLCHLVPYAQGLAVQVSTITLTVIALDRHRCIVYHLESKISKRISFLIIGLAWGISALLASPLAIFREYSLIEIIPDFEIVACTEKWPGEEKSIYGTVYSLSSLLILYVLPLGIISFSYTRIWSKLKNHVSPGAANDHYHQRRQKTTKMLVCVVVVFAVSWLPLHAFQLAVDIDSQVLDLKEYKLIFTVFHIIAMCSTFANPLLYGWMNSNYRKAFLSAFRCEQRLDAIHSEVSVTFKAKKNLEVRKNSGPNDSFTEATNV

Row | Structure (SMILES) | inhibition
1 | N=c1n(Cc2ccc(Cl)cc2)c2ccccc2n1CC(O)c1ccco1 (stereo not drawn) | 18.4% (active)
2 | CCCCCNC(=O)c1cccnc1SCC(=O)Nc1ccccc1OC | 1.23%
3 | O=C(c1ccc(CSc2ccccc2)cc1)N1CCCCCC1 | 4.41%
4 | Cc1cccc(N2Cc3ccccc3C2=NC(=O)c2ccc(Cl)nc2)c1 | 1.24%
5 | COc1ccc(Cn2c(-c3ccc(Cl)cc3)c[n+]3ccccc23)cc1 | 1.35%
6 | COc1ccc(Cl)cc1NC(=O)COC(=O)C(CC(C)C)N1C(=O)C2CC=CCC2C1=O (stereo not drawn) | 3.69%
7 | Cc1ccc(C2=NN(C)c3nc4ccccc4n3C2)cc1 | 18.8% (active)
8 | CCCCN(CC)C(=O)c1ccccc1Oc1ccccc1 | 9.08%
9 | CSCc1ccc(C(=O)Nc2cc(C)cc(C)c2)cc1 | 3.07%
10 | COC(=O)c1cc2occc2n1Cc1nc(-c2ccccc2C)oc1C | 11.1%
11 | O=C(O)/C(=C/c1cccnc1)NC(=O)c1ccccc1 | 0.95%
12 | CNC(=S)N/N=C/c1ccc(OCc2ccccc2)c(Br)c1 | 6.18%
13 | COc1ccc(C2c3c(C)nn(-c4ccccc4)c3NC(=O)N2c2ccccc2)cc1 (stereo not drawn) | 0.06%
14 | COc1cccc(NC(=O)Cc2ccc(C)cc2)c1 | 3.66%
15 | Cc1ccc(S(=O)(=O)NNC(=O)Nc2cccc3ccccc23)cc1 | 1.93%
16 | COC(=O)Nc1sc2nc(C)cc(C)c2c1-n1cccc1 | 2.27%
17 | O=C(Nc1cn(-c2ccccc2)nc1-c1ccccc1)c1ccccc1 | 9.26%
18 | O=C(CC(O)(C(F)(F)F)C(F)(F)F)Nc1ccc(Cl)c(Cl)c1 | 24.4% (active)
19 | COc1ccc(/C(N)=N/OC(=O)CCCc2ccccc2)cc1 | 22.3% (active)
20 | Cc1ccc(S(=O)(=O)N(Cc2ccc(Cl)cc2)c2ccccc2C(=O)NCc2cccnc2)cc1 | 35% (active)
21 | c1ccc2c(c1)OCC(CNc1ncnc3nc[nH]c13)O2 (stereo not drawn) | -0.22%
22 | Cc1cc(C(=O)N/N=C/c2cc([N+](=O)[O-])cc(C)c2O)n[nH]1 | 9.9%

Row | Structure (SMILES) | inhibition
23 | Cc1nc(Cl)c2oc3ccccc3c2n1 | 4.04%
24 | Cc1ccc2[nH]cc(CCNC(=O)c3ccc([N+](=O)[O-])cc3)c2c1 | -0.38%
25 | CC(C)C(c1nnnn1CCc1ccccc1)N1CCN(C(=O)c2ccco2)CC1 (stereo not drawn) | 3.59%
26 | COc1cccc(NC(=O)CC(c2ccc(OC(C)C)cc2)c2ccccc2OC)c1 (stereo not drawn) | 4.56%
27 | Cc1cc(Oc2ccc(Cl)cc2)nc(SCC(=O)c2ccccc2)n1 | 48.6% (active)
28 | CCCCOc1ccc(C(=O)NN2CCN(C)CC2)cc1 | 0.95%
29 | CCCCN(CC)C(=S)Nc1ccc2nc3n(c(=O)c2c1)CCCCC3 | 3.37%
30 | CCCc1nc(SCC(=O)Nc2ccccc2OC)c2c(=O)n(C)c(=O)n(C)c2n1 | 21.6% (active)
31 | O=C(CC(=O)Nc1ccc(Cl)c(Cl)c1)N/N=C/c1ccc(O)cc1 | -3.17%
32 | O=C(CCN1C(=O)c2ccccc2C1=O)NNC(=O)c1ccc(Cl)cc1Cl | 0.71%
33 | Cc1ccccc1OC(=O)Cn1c(C(F)(F)F)nc2ccccc21 | 20.2% (active)
34 | Cc1ccccc1N1CCN(CCCOc2ccc3c(C)cc(=O)oc3c2)CC1 | 22.1% (active)
35 | CCCCC(O)(CCCC)C(=O)NN(C(=O)CCl)c1ccccc1 | 21.9% (active)
36 | Cc1ccc(C(=O)N/C(=C/c2cccnc2)C(=O)O)cc1 | 2.3%
37 | O=C1OC(/C=C/c2ccccc2)=NC/1=C/c1ccco1 | 0.56%
38 | COC(=O)c1ccc(CSc2nc3cc(Cl)ccc3o2)cc1 | 21.5% (active)
39 | Cc1ccc(C(CC(=O)O)Nc2nc(N3CCCCC3)nc(N3CCCCC3)n2)cc1 (stereo not drawn) | 1.53%
40 | CCCCNC(=O)c1onc(CSc2cccc(OC)c2)c1C(=O)O | 28% (active)
41 | CN(CC(=O)Nc1ccc(S(=O)(=O)N2CCCC2)cc1)Cc1ccc(Cl)c(Cl)c1 | 1.24%
42 | CCOC12CC(C)(C)CC(C)(CC3=C1C(=O)CC(C)(C)C3)C2 (stereo not drawn) | 3.39%
43 | CC1CCN(C(=O)c2ccc(S(=O)(=O)Cc3cc(F)ccc3F)c([N+](=O)[O-])c2)CC1 | -1.09%
44 | CCCc1[nH]nc2c1C(C1CC=CCC1)C(C#N)=C(N)O2 (stereo not drawn) | 2.32%

Row | Structure (SMILES) | inhibition
45 | O=C(Nc1ccccc1N1CCN(c2ccccc2)CC1)c1cccc(F)c1 | 19.2% (active)
46 | CCN(c1ccc(NC(=O)COC(=O)CCc2nc3ccccc3n2-c2ccccc2)cc1)C(C)C | -0.2%
47 | CC1CCCN(CCOCCOc2ccccc2-c2ccccc2)C1 (stereo not drawn) | 10.5%
48 | Cc1ccc(S(=O)(=O)N2CCN(CC(=O)N/N=C/c3ccc(Br)s3)CC2)cc1 | -1.25%
49 | COc1ccc(Cl)cc1-n1c(C)cc(C(=O)OCC(=O)N2CC(=O)Nc3ccccc32)c1C | -0.44%
50 | CCCC(O)(CCC)C(=O)NN(C(=O)CCl)c1cccc(C)c1 | 8.32%
51 | CCOc1ccc(C(O)Cc2nc3ccccc3n2C)cc1 (stereo not drawn) | 0.15%
52 | CCOc1cccc(SCc2noc(C(=O)NC(C)C)c2C(=O)O)c1 | 6.09%
53 | COc1ccc(C(=O)CSc2nnc(COc3ccccc3)n2Cc2ccco2)cc1 | 16.4%
54 | Cc1ccc(/C=N/NC(=O)c2sccc2OCc2ccc(F)cc2)cc1 | 25.7% (active)
55 | CCC(=O)Nc1nc2ccccc2n1Cc1ccccc1C | 3.41%
56 | O=C(Nc1ccc(N2C(=O)c3cccc4cccc(c34)C2=O)cc1)c1ccc(N2CCCCC2)c([N+](=O)[O-])c1 | 0.97%
57 | Cc1cc(-c2n[nH]c(=S)n2-c2ccc(C)c(C)c2)no1 | 3.33%
58 | O=C1CCCC(O)=C1C=NCCc1ccccc1 | 1.66%
59 | Nc1nonc1-c1nc2ccccc2n1Cc1ccc(F)cc1 | 18.1% (active)
60 | C(=C\c1ccccc1)/CSc1nnc(-c2cccnc2)n1Cc1ccco1 | 7.64%
61 | O=C(CN1C(=O)NC2(CCCCC2)C1=O)NCCC1=CCCCC1 | 0.27%
62 | C=CCOC(=O)C1=C(C)OC(N)=C(C#N)C1c1ccc(F)cc1 (stereo not drawn) | 7.81%
63 | COc1cccc2c(O)cc(=O)n(C)c12 | 1.18%
64 | Cc1ccc(O)c(CNc2nc3ccccc3n2C)c1 | -2.2%
65 | Cc1ccccc1C(=O)NNC(=O)CN1C(=O)c2ccccc2C1=O | 4.26%
66 | O=C(CC(=O)N/N=C\c1cccc(Cl)c1Cl)NCc1ccccc1 | 13.3%

Row | Structure (SMILES) | inhibition
67 | CCCn1c(N)c(C(=O)CSc2nnc(-c3cccnc3)n2-c2ccc(C)cc2C)c(=O)[nH]c1=O | 2.5%
68 | CCCC(=O)Nc1cccc(NC(=S)NC(=O)C(C)Oc2ccc(Cl)cc2Cl)c1 (stereo not drawn) | 0.34%
69 | CCOC(=O)COc1ccc([N+](=O)[O-])cc1 | 1.59%
70 | COC(=O)C1NN=C(C(=O)c2ccc(Br)cc2)C1c1cccc(Br)c1 (stereo not drawn) | 0.05%
71 | CC(=O)c1c(Nc2ccccc2)sc(C(=O)c2ccccc2)c1C | 14.2%
72 | O=C(COC(=O)Cn1cnc2ccccc21)Nc1cccc2c1C(=O)c1ccccc1C2=O | 4.37%
73 | CCOC(=O)NCc1ccc2c(c1)OCO2 | 4.28%
74 | Cc1cc(C(=O)OCC(=O)N2c3ccccc3NC(=O)C2(C)C)c(C)n1-c1ccccc1 | 20.1% (active)
75 | CCc1cccc(NC(=O)CCC(=O)O)c1 | 1.58%
76 | O=C(N/N=C/c1ccc(Br)o1)c1cncc(Br)c1 | 0.35%
77 | CC(Nc1nc(N2CCCC2)nc2ccccc12)c1ccccc1 (stereo not drawn) | 54.6% (active)
78 | N=c1c2c(-c3ccccc3)c(-c3ccccc3)oc2ncn1Cc1ccco1 | 20.1% (active)
79 | OC(COc1ccc2ccccc2c1)CN1CCOCC1 (stereo not drawn) | 1.96%
80 | O=C(NCCCO)/C(=C\C=C\c1ccccc1)NC(=O)c1ccccc1Cl | 1.12%
81 | O=C(CC1CCCCC1)Nc1c2c(nn1-c1ccc(F)cc1)CS(=O)(=O)C2 | 21.6% (active)
82 | CN(C)S(=O)(=O)c1cc(NC(=O)CN2C(=O)NC3(CCCc4ccccc43)C2=O)ccc1Cl (stereo not drawn) | -4.1%
83 | Cc1ccc(S(=O)(=O)NCCSc2ccccc2)cc1[N+](=O)[O-] | 13.3%
84 | COc1ccc(-c2noc(COc3ccc(Cl)c(C)c3)n2)cc1 | 18.2% (active)
85 | COc1ccc(-c2noc(-c3ccc(C)cc3)n2)cc1 | 2.85%
86 | CC(C)n1c(C(O)c2ccccc2)nc2ccccc21 (stereo not drawn) | 1.4%
87 | CC1(C)C(C=C(Cl)Cl)C1C(=O)N(Cc1ccc(Cl)cc1)C1CCS(=O)(=O)C1 (stereo not drawn) | 5.56%
88 | COCCn1c(-c2ccc(OC)c(OC)c2)nc2ccccc21 | 1.52%
